# Test results as given in PMC4336329 (PLoS ONE, 2015).
# Out of some 310,000 compounds screened, about 14,000 (4.5%) showed an effect of 50% or more. Effects have a minus sign here. The sample as a whole holds a higher share of strong results than the screen did.
# Target: human ether-à-go-go-related gene (hERG) potassium channel (human, UniProt Q12809)
# Test: primary screen, population patch clamp on CHO cells stably expressing hERG; higher = less effect of the substance
# 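Further: peak tail current of the secondary pulse compared with the same well before compound.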
# Chain of human ether-à-go-go-related gene (hERG) potassium channel (Q12809 whole entry, looked up): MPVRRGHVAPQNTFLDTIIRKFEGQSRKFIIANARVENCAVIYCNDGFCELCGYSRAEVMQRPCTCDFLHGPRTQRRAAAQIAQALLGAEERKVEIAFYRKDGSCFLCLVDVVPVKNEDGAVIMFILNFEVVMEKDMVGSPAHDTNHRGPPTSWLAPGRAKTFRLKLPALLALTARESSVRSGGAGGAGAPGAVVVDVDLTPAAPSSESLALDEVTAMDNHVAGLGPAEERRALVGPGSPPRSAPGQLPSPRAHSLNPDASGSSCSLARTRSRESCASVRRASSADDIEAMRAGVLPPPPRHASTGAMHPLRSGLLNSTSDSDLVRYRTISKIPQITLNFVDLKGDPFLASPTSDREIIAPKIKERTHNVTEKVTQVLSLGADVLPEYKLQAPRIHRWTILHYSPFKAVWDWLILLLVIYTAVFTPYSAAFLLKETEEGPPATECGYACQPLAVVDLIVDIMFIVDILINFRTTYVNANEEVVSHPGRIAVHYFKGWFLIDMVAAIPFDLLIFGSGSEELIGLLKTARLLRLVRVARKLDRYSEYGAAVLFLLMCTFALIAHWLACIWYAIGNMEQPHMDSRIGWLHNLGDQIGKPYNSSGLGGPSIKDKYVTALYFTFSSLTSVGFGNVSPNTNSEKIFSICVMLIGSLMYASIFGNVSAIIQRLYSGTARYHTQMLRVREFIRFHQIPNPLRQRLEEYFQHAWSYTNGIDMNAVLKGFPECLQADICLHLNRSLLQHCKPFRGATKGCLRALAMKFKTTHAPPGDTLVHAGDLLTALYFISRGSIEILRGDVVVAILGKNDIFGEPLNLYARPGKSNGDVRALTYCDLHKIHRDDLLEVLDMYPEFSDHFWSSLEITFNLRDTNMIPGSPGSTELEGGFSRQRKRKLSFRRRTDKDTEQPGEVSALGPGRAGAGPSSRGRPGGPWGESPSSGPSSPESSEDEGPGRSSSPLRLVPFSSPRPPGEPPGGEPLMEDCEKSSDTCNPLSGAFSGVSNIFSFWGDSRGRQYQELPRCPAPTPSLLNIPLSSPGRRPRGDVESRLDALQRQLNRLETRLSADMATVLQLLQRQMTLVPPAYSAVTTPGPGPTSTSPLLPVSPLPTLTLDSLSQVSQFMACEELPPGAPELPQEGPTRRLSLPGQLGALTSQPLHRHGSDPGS
row,Structure (SMILES),"hERG current change (%, negative = inhibition) at 10uM"
1,CC(NC(=O)CN1CCN(c2ccc(Cl)cc2)CC1)c1ccccc1 (stereo not drawn),-42.7%
2,CS(=O)(=O)c1cccc(C(=O)Nc2cccc(-c3nc4ccccc4[nH]3)c2)c1,-56.7%
3,CCN(CC)CCNC(=O)COc1ccc(OC)cc1.Cl,-9.07%
4,COc1ccc(OCC(=O)NCCS(=O)(=O)N2CCN(c3ccc(F)cc3)CC2)cc1,-8.69%
5,O=C(O)c1cccc(Nc2c3ccccc3nc3ccccc23)c1,19.7%
6,COc1ccc(C2CC3(CC(C)(C)NC(SC)=N3)Oc3cc(O)cc(C)c32)cc1.I (stereo not drawn),-74.3%
7,Cc1ccc(NC(=O)CC2SC(=NCC3CCCO3)NC2=O)cc1Cl (stereo not drawn),-3.57%
8,Cc1ccc(NC(=O)c2ccccc2NS(=O)(=O)c2ccc(Cl)s2)cc1S(=O)(=O)N1CCOCC1,0.321%
9,Cc1cc(C)c(C)c(S(=O)(=O)N2CCC(C(=O)Nc3ccccc3N3CCOCC3)CC2)c1C,-8.54%
10,CCN(CC(=O)NCc1cccs1)C(=O)CCOc1ccccc1C,-19.8%
11,CCOC(=O)C1CCN(C(=O)CCc2c(C)nc3c(-c4ccc(F)cc4)c(C)nn3c2C)CC1,-71.1%
12,COc1cccc(O)c1CN1CCCC(C(=O)c2ccccc2SC)C1 (stereo not drawn),-44.1%
13,CC1(C)NC(C(=O)O)Cc2c1[nH]c1ccccc21 (stereo not drawn),3.65%
14,Cc1cc(NC(=O)CSc2ccc3nnc(-c4ccccn4)n3n2)no1,-6.72%
15,O=C(NCCCn1ccnc1)c1cn(Cc2ccc(F)cc2)nn1,-9.7%
16,CCc1nc(Nc2ccccc2OC)c2oc3ccccc3c2n1.Cl,12.5%
17,CCOc1ccc(C(NC(=O)CC)c2c(O)ccc3ccccc23)cc1 (stereo not drawn),-7.96%
18,CCOC(=O)C1CCCN(C(=O)Cn2nc(C)n3c(cc4c(OC)cccc43)c2=O)C1 (stereo not drawn),-6.37%
19,Cc1cccc(-c2nnc(SCC#N)n2C)c1,13.2%
20,Cc1cccc(NC(=O)c2ccc(NCCc3ccccc3)c([N+](=O)[O-])c2)c1,6.78%
21,Nn1c(SCC(=O)Nc2nccs2)nnc1C1CC1,6.89%

row,Structure (SMILES),"hERG current change (%, negative = inhibition) at 10uM"
1,Clc1ccc(C[n+]2cc(-c3ccc(Cl)cc3)n3c2CCC3)cc1.[Cl-],-61.9%
2,CCOc1ccccc1N=Cc1c(O)c2ccccc2oc1=O,15.4%
3,Nc1nc(CN2CCN(Cc3ccccc3)CC2)nc(N2CCCc3ccccc32)n1,-56.5%
4,COc1ccc(Nc2nnc(-c3ccc(O)cc3)c3ccccc23)cc1,-64.8%
5,NC(=O)C1(N2CCCCC2)CCN(CC(=O)Nc2ccc(Oc3ccccc3)cc2)CC1,-67.8%
6,CCN(CC)CCn1c(SCC(=O)NCc2ccccc2)nc2c(sc3ccccc32)c1=O,-29.3%
7,CCN(CC)C(=O)CSc1nnc(-c2cc(-c3ccc(Cl)cc3)nc3ccccc23)o1,-3.85%
8,C[n+]1c(-c2ccccc2)cc(-c2ccc(O)cc2)cc1-c1ccccc1.[O-][Cl+3]([O-])([O-])[O-],-61.4%
9,Clc1ccc2[nH]c3c(NCCCN4CCOCC4)ncnc3c2c1,-69.9%
10,COc1ccc(OC)c(NC(=O)c2ccccc2N(C)S(=O)(=O)c2ccc(C)cc2)c1,-9.39%
11,CN1CCN(C(c2ccccc2)c2ccc(Cl)cc2)CC1.Cl (stereo not drawn),-60.9%
12,CCCn1c(=O)c2c(nc(Br)n2CCC)n(C)c1=O,-1.31%
13,Cc1ccc(NC(=O)c2nsc(Cl)c2Cl)cc1,5.34%
14,Cc1ccccc1-c1cc(C(=O)N/N=C/c2cccnc2)c2ccccc2n1,-3.87%
15,CC(=NCCN1CCN(C(=S)Nc2ccccc2)CC1)C1=C(O)CC(C)(C)CC1=O,-15.3%
16,CCCN1CCC(NC(=O)Nc2ccc([N+](=O)[O-])cc2)CC1,-32.2%
17,OC(COc1ccccc1)CN1CCN(C(c2ccccc2)c2ccccc2)CC1 (stereo not drawn),-69.6%
18,CC(=O)Nc1ccc(Nc2ncnc3c2cnn3-c2ccccc2)cc1,12.9%
19,O=C1OCCN1C(=O)[C@H]1[C@H](c2ccc([N+](=O)[O-])cc2)C(c2cccc(Cl)c2)=NN1c1ccccc1,5.99%
20,C=CCc1cc(Cl)ccc1OCCNCCCOC.O=C(O)C(=O)O,-37.9%
21,O=C(Nc1cccc([N+](=O)[O-])c1)C1CCN(C(=O)Cc2ccccc2)CC1,-43.3%

row,Structure (SMILES),"hERG current change (%, negative = inhibition) at 10uM"
1,Cc1ccc(NC2CCCN(C(=O)c3ccoc3C)C2)cc1C (stereo not drawn),-1.68%
2,O=C(Nc1cccc(S(=O)(=O)N2CCCC2)c1)c1cccc(OC(F)F)c1,-56.4%
3,Cc1cnc(C(=O)OCC(=O)NCCc2ccccc2)cn1,-3.4%
4,CC(C)c1ccc(/C=C/C(=O)N2CCc3ccccc3C2)cc1,3.46%
5,CCc1ccccc1N1C(=O)/C(=C/c2ccc(N3CCN(C)CC3)o2)C(=O)NC1=S,1.18%
6,CCCCN1C[C@H](Cc2ccccc2)[C@@H](CC(=O)NCc2ccc(OC)cc2)C1=O,-61.8%
7,COc1ccc(CCC(=O)NNC(=O)Nc2ccc(C(C)C)cc2)cc1,23.8%
8,COc1ccc(C(=O)NC2CCN(CC(=O)Nc3cccc(OC)c3)CC2)cc1,-25.4%
9,Cc1nnc(SCC(=O)Nc2ccc([N+](=O)[O-])cc2)n1CC1CCCO1 (stereo not drawn),-55.5%
10,COc1cnc(-c2ccccn2)nc1Oc1ccc(Cl)cc1,-0.157%
11,Cc1ccc(C(=O)NC(=S)NCc2cccnc2)cc1,-7.52%
12,CCn1c(SCC(=O)N/N=C/c2ccccc2OCC(=O)O)nnc1-c1ccccc1,5.58%
13,COc1ccc(CN2C(=O)Cc3c2nc(N)c2c(N)nc(N4CCOCC4)c(C#N)c32)cc1,-36.8%
14,O=C(COC(=O)c1cc(Cl)ccc1O)NCCNC(=O)COC(=O)c1cc(Cl)ccc1O,21.4%
15,Cc1sc[n+](CC(=O)c2ccc(Br)cc2)c1C.[Br-],-12.7%
16,CC(NC(=O)C1CCN(S(=O)(=O)c2ccc3c(c2)NC(=O)CO3)CC1)c1ccccc1 (stereo not drawn),-7.39%
17,COc1ccc(CC(=O)Nc2sc3c(c2C(N)=O)CCCC3)cc1,-1.39%
18,CCOc1cc(C(=S)N2CCOCC2)ccc1OS(=O)(=O)c1ccccc1,-10%
19,CC(=O)Nc1ccc(OCC(O)CN2CCN(c3cccc(Cl)c3)CC2)cc1 (stereo not drawn),-25.2%
20,C=CCNC(=O)c1cnn(-c2ccccc2)c1-c1ccccc1,10.4%
21,CCOC(=O)c1cnc2c(C)cc(Cl)cc2c1N1CCN(C)CC1.Cl,-19.6%

row,Structure (SMILES),"hERG current change (%, negative = inhibition) at 10uM"
1,CC(=O)Nc1ccc(S(=O)(=O)N2CCN(C(=O)C3COc4ccccc4O3)CC2)cc1 (stereo not drawn),-7.33%
2,O=C(O)CNC(=O)c1ccccc1NC(=O)c1ccco1,7.93%
3,COc1ccc(-c2ccc(SCc3cccnc3)nn2)cc1OC,29%
4,COc1cc(C)c(/C=C(\C#N)C(=O)Nc2ccc(C)cc2)cc1C(C)C,11.1%
5,O=c1c2ccccc2nc2c3ccccc3c(NCCN3CCOCC3)nn12,-72.2%
6,COCc1[nH]nc2c1C(c1ccccc1F)C(C#N)=C(N)O2 (stereo not drawn),11%
7,CCOc1ccc(/C=N/N2C(=O)C(CC(=O)Nc3ccc(F)cc3F)SC2=NC)cc1OC (stereo not drawn),3.82%
8,CC1(C)CC(=O)C(C=NC2CCCCC2)=C(O)C1,-10.2%
9,COc1c2ccoc2c(OC)c2oc(=O)ccc12,-5.65%
10,COc1ccc(C)cc1Cn1c(S(C)(=O)=O)nc2ccccc21,-9.64%
11,CCS(=O)(=O)N1CCN=C1SCc1cccc(F)c1,14.7%
12,CC(C)c1nc2oc3c(N(C)CCO)ncnc3c2c2c1CCC2,-28.1%
13,CCC1CCCCN1CCCNC(=O)c1ccc(N2CCOCC2)c(NS(=O)(=O)c2ccc(OC)cc2)c1 (stereo not drawn),-57.6%
14,O=C(CN1CCCCCC1)NC(c1ccccc1)c1ccccc1.O=C(O)C(=O)O,-57.7%
15,On1c(-c2ccc(Cl)cc2)nc2ccccc21,13.9%
16,C#CCOCCOCCOCCNc1nc(N2CCN(C(=O)CCCCCCCCCCNC(=O)Cn3cc(C[C@@H](C)O)nn3)CC2)nc(N2CCN(C(=O)CCCCCCCCCCNC(=O)[C@H](CCCCN)n3cc(CCCC(=O)O)nn3)CC2)n1,-1.72%
17,COc1ccc(/C=C/C(=O)NCCCn2ccnc2)cc1,-30.9%
18,COc1ccc(CN(C(=O)CN2C(=O)c3ccccc3S2(=O)=O)C(C(=O)NCC2CCCO2)c2ccncc2)cc1 (stereo not drawn),-10.3%
19,O=C(CSc1nc2scc(-c3ccccc3)c2c(=O)[nH]1)NCCc1ccccc1,-1.09%
20,O=C(Nc1ccccc1Cl)N1CCN(c2ccc3nnc(-c4ccc(F)cc4)n3n2)CC1,-42.1%
21,COc1ccc(C(CNC(=O)C(CCSC)NC(=O)c2ccccc2Cl)N2CCCC2)cc1 (stereo not drawn),-34.9%
